Laboratory results published in PubChem BioAssay (NCATS).
Inconclusive results are not listed. Activity calls are given as the source filed them. Calls follow the shape of the dose curve; as a rule, active = well fitted inhibition curve with a large enough effect; inconclusive = small, poorly fitted or top-dose-only effect; inactive = flat fitted curve, though single readings scatter.

Columns and labels:
Assay in all cases: qHTS profiling for inhibitors of Plasmodium falciparum proliferation (AID 504749); also: nearly all actives have a fitted effect of over 60% in size
Conditions in all cases: P. falciparum in erythrocytes, SYBR Green DNA, 72 h; series mostly up to 28.7 µM
CP247 = test system: CP247
How it was run: (§1)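 Fluorescence of SYBR Green-bound parasite DNA, read at 485/535 nm, served as the growth measure. Infected erythrocytes were cultured with compound 72 h; artemisinin (0.29 uM) and DMSO wells defined the normalization range.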

CP250 = test system: CP250
How it was run: as §1

CP252 = test system: CP252
How it was run: as §1

CP256 = test system: CP256
How it was run: as §1

CP262 = test system: CP262
How it was run: as §1

CP266 = test system: CP266
How it was run: as §1

CP268 = test system: CP268
How it was run: as §1

CP260 = test system: CP260
How it was run: as §1

CP265 = test system: CP265
How it was run: as §1

CP269 = test system: CP269
How it was run: as §1

Measured: Potency
Potency is read from the fitted curve at half-maximal effect.

CC(C)NCC(O)COc1ccc(CCOCC2CC2)cc1 (stereo not given)
not listed: CP260 | CP265 | CP269
inactive: all other assays above

CN(C)CCC=C1c2ccccc2C=Cc2ccccc21
not listed: CP256 | CP268 | CP269
inactive: all other assays above

CCOC(=O)Nc1ccc(NCc2ccc(F)cc2)nc1N
active: CP247 12.6 µM | CP252 8.91 µM | CP256 10 µM | CP260 11.2 µM | CP262 12 µM | CP265 11.2 µM

CN(Cc1cnc2nc(N)nc(N)c2n1)c1ccc(C(=O)N[C@@H](CCC(=O)O)C(=O)O)cc1
inactive: CP252 | CP262 | CP266 | CP268 | CP269
active: CP250 0.178 µM | CP260 0.158 µM

NC12CC3CC(CC(C3)C1)C2
not listed: CP256
inactive: all other assays above

CC(C)(Oc1ccc(C2CC2(Cl)Cl)cc1)C(=O)O (stereo not given)
not listed: CP262
inactive: all other assays above

O=C1c2c(O)ccc(O)c2C(=O)c2c(NCCNCCO)ccc(NCCNCCO)c21
active: CP247 3.16 µM | CP250 3.16 µM | CP252 3.16 µM | CP260 1 µM | CP266 5.1 µM | CP268 7.21 µM | CP269 7.21 µM

CC(COc1ccccc1)N(CCCl)Cc1ccccc1 (stereo not given)
not listed: CP268 | CP260 | CP265
inactive: all other assays above

O=C(c1ccc(OCCN2CCCCC2)cc1)c1c(-c2ccc(O)cc2)sc2cc(O)ccc12
inactive: CP262
active: CP247 7.08 µM | CP260 3.16 µM | CP268 10.7 µM

COc1ccccc1OCCNCC(O)COc1cccc2[nH]c3ccccc3c12 (stereo not given)
active: CP256 11.2 µM | CP265 8.91 µM
inactive: CP266

CN(C)CCOC(c1ccccc1)c1ccccc1
active: CP260 5.62 µM
inactive: CP247 | CP250 | CP262 | CP266 | CP269

Cc1cn([C@H]2C=C[C@@H](CO)O2)c(=O)[nH]c1=O
not listed: CP266
inactive: all other assays above

CCCCc1oc2ccccc2c1C(=O)c1cc(I)c(OCCN(CC)CC)c(I)c1
inactive: CP266
active: CP247 8.91 µM | CP250 7.94 µM | CP252 11.2 µM | CP256 12.6 µM | CP260 3.98 µM | CP265 7.08 µM

CC(C)NCC(O)c1ccc(O)c(O)c1 (stereo not given)
not listed: CP266
inactive: all other assays above

Clc1ccc(C(c2ccccc2Cl)C(Cl)Cl)cc1 (stereo not given)
not listed: CP268 | CP260
inactive: all other assays above

CC(=O)OCC(CCn1cnc2cnc(N)nc21)COC(C)=O
not listed: CP266
inactive: all other assays above

CNCCCC12CCC(c3ccccc31)c1ccccc12
not listed: CP260 | CP265 | CP269
inactive: all other assays above

CCC1(c2ccccc2)C(=O)NCNC1=O
not listed: CP262 | CP260
inactive: all other assays above

O=c1[nH]cc(F)c(=O)[nH]1
active: CP247 8.91 µM
inactive: CP262 | CP266

CN(C)CCCN1c2ccccc2CCc2ccc(Cl)cc21
inactive: CP247 | CP250 | CP252 | CP265 | CP268

CC(C)C(=O)Nc1ccc([N+](=O)[O-])c(C(F)(F)F)c1
not listed: CP247
inactive: all other assays above

Clc1ccccc1C(c1ccccc1)(c1ccccc1)n1ccnc1
active: CP247 0.891 µM | CP250 1.58 µM | CP252 0.891 µM | CP256 2 µM | CP260 1.41 µM | CP262 1.02 µM | CP265 0.708 µM | CP268 2.28 µM | CP269 0.907 µM

COc1ccc(CCN(C)CCCC(C#N)(c2ccc(OC)c(OC)c2)C(C)C)cc1OC (stereo not given)
not listed: CP266 | CP260 | CP269
inactive: all other assays above

Clc1ccc2c(c1)C(N1CCNCC1)=Nc1ccccc1O2
inactive: CP250 | CP262 | CP266 | CP268 | CP269

CN1CCC(=C2c3ccccc3CC(=O)c3sccc32)CC1
active: CP265 10 µM
inactive: CP250 | CP252 | CP262 | CP266

CC#C[C@]1(O)CC[C@H]2[C@@H]3CCC4=CC(=O)CCC4=C3[C@@H](c3ccc(N(C)C)cc3)C[C@@]21C
active: CP247 8.91 µM | CP268 16.9 µM | CP269 13.5 µM

O=C(c1ccc(F)cc1)C1CCN(CCn2c(=O)[nH]c3ccccc3c2=O)CC1
not listed: CP247 | CP250 | CP268
inactive: all other assays above

O=c1c(O)c(-c2ccc(O)c(O)c2)oc2cc(O)cc(O)c12
inactive: CP266
active: CP247 7.08 µM

CC12CC3CC(C)(C1)CC(N)(C3)C2
not listed: CP260
inactive: all other assays above

COC(=O)Nc1nc2ccc(C(=O)c3cccs3)cc2[nH]1
not listed: CP260
inactive: all other assays above

Nc1c2c(nc3ccccc13)CCCC2
inactive: CP250 | CP252 | CP266

CN(C)C(=N)N=C(N)N
not listed: CP262 | CP268 | CP269
inactive: all other assays above

Nc1nc2c(ncn2COC(CO)CO)c(=O)[nH]1
not listed: CP266
inactive: all other assays above

Cn1ccc2cc3c(cc21)CCN3C(=O)Nc1cccnc1
inactive: CP262

O=C(Nc1ccc([N+](=O)[O-])cc1Cl)c1cc(Cl)ccc1O
active: CP260 2.82 µM | CP268 1.9 µM | CP269 1.2 µM
